In PubChem BioAssay AID504546 (Broad Institute, 2011):
Records with an inconclusive call do not appear. Values without a mark were called inactive.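 The calls were made as follows: active = every repeat run fits a falling-signal curve with half-maximal potency within ten times top tested dose; inconclusive = runs disagree, or flat moderate drop, or poor fit; inactive = every run inactive, including signal moving upward.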

Test: inhibition of ADP-Glo detection reagents, dose response, artefact control for CDK5 inhibitor project, biochemical, luminescence, cherry-picked samples, set 2 (AID 504546);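 also: 0% = DMSO wells and -100% = wells lacking ADP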
Settings: ADP-Glo detection reagent counter screen, 5 uM ADP; series mostly up to 30 µM; activity change, negative = inhibition: at the top concentration

| Structure (SMILES) | activity change, negative = inhibition [%] |
| --- | --- |
| Nc1ncnc2c1ncn2C1OC(CO)C(O)C1O (stereo unspecified) | 12.3 |
| Nc1nc(Nc2ccccc2F)sc1C(=O)c1ccccc1 | -10.2 |
| CC(C)n1cnc2c(NCc3ccc(S(N)(=O)=O)cc3)nc(NCc3ccc(S(N)(=O)=O)cc3)nc21 | -11.1 |
| O=C(c1ccc(F)cc1)c1cnc(Nc2ccccc2)s1 | -8.91 |
| Oc1ccc(C=NNc2ccccn2)c(O)c1 | -9.83 |
| O=C(NNC(=O)c1cccs1)c1ccccc1 | -9.37 |
| Clc1cccc(Cl)c1/C=N/Nc1c(Cl)cncc1Cl | -10.4 |
| CC(C)(C)N=Cc1c(O)ccc2oc3c(c12)CCCC3 | 2.31 |
| Nc1cc2c(cc1[N+](=O)[O-])-c1ccccc1C2=NO | -0.261 |
| Cc1ncc(CO)c(/C=N/Nc2ccc(C(F)(F)F)cn2)c1O | 5.08 |
| COc1ccc(C(=O)c2sc(Nc3ccccc3)nc2N)cc1 | 14.6 |
| CC(=O)[C@H]1CC[C@H]2[C@@H]3CC=C4C[C@@H](OS(=O)(=O)O)CC[C@]4(C)[C@H]3CC[C@]12C | -2.09 |
| CCCn1c(NC(=O)c2cccc(S(=O)(=O)N3CCCC3)c2)nc2ccccc21 | 13.4 |
| O=C(NNC(=O)c1ccco1)c1ccccc1 | 4.63 |
| CC[C@H](CO)Nc1nc(Nc2cccc(Cl)c2)c2ncn(C(C)C)c2n1 | 15.9 |
| O=C(NNC(=O)c1ccccn1)c1ccc(OC(F)F)cc1 | 5.32 |
| O=C(Nc1csc(Cc2c(Cl)cccc2Cl)n1)NN1CCOCC1 | -9.64 |
| Fc1ccccc1/C=N/Nc1ncnc2nc[nH]c12 | 3.58 |

| Structure (SMILES) | activity change, negative = inhibition [%] |
| --- | --- |
| Cc1cccc(Nc2nc(N)c([N+](=O)[O-])c(NCCO)n2)c1 | -6.98 |
| CCc1ncc(/C=C2\C(=O)Nc3ccccc32)[nH]1 | 6.92 |
| O=C(O)c1ccc(/C=N/Nc2ccc(C(F)(F)F)cn2)cc1 | -6.31 |
| Oc1ccc(/C=N/Nc2ccc(C(F)(F)F)cn2)c(O)c1 | 20.8 |
| Nc1nc(Nc2ccccc2)sc1C(=O)c1ccccc1 | 17.3 |
| O=C(O)c1ccc(N/N=C/c2ccc(C(F)(F)F)cc2)cc1 | -9.49 |
| CC1(C)Cc2c(ccc3ccccc23)C(=O)N1 | -9.95 |
| Cc1nn(-c2ncccn2)c2c1C(=O)CC(C)(C)C2Br (stereo unspecified) | 5.02 |
| CN(C)N1C(N)=C(C#N)C(c2cccs2)C2=C1CCCC2=O (stereo unspecified) | 8.74 |
| Nc1nc(Nc2ccccc2)nc(NCCO)c1[N+](=O)[O-] | 16.5 |
| OCCCNc1cc(-c2ccnc(Nc3cccc(Cl)c3)n2)ccn1 | 4.16 |
| Cc1ccc2nc(Cl)c(C#N)cc2c1 | 10.7 |
| CN1CCN(C(=O)c2ccc3c(c2)NC(=O)/C(=C/c2ccccc2)S3)CC1 | 16.2 |
| O=C1NC(=O)C(c2ccccc2[N+](=O)[O-])=C1Nc1ccc(O)c(Cl)c1 | -4.98 |
| COc1cc(OC)c(C(=O)N2CCN(c3ccccn3)CC2)cc1OC | 7.42 |
| COc1cc2c(ccc3cc(OC)c(OC)c(O)c32)cc1O | -0.298 |
| Oc1ccc(/C=N/Nc2ccc(C(F)(F)F)cn2)cc1 | -9.1 |
| N#Cc1c(N)n(C2OC(CO)C(O)C2O)c2ncnc(N)c12 (stereo unspecified) | 7.26 |
